From PubChem BioAssay (NCATS)
“And” between values parts separate entries of the source, which are not always exact repeats. Equal values may be shown once. Records with an inconclusive call do not appear. Where a structure was tested more than once in an assay, its records may differ in their call. The source made the active and inactive calls. Unless noted, calls come from the whole dose curve.

Experiments:
[1] = qHTS Assay for Identifying Gametocytocidal Compounds (AID 743244; active = well fitted curve in the direction sought with a large enough effect; an effect the other way counts as inactive or inconclusive; note: potency is the fitted concentration of half-maximal effect); details: P. falciparum 3D7 stage III-V gametocytes, alamarBlue, 72 h
Method in brief: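 P. falciparum 3D7 stage III–V gametocytes (20,000 cells/well) were exposed to compounds for 72 h at 37 °C, 5% CO2. AlamarBlue was then added for 24 h; decreased resorufin fluorescence (Ex 525/Em 598 nm) indicated loss of viability.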

[2] = Primary qHTS for inhibitors of MERS-S pseudo-typed particle cell entry (AID 1479149); details: outcome: dose series up to 57.1 µM unless noted; note: nearly all actives have a fitted effect of over 60% in size; note: potency is the fitted concentration of half-maximal effect; for activity change, negative = inhibition: % is set by controls: 0 for no effect and ±100 for the full control effect
[3] = Primary qHTS for Vero E6 cytotoxicity: counterscreen for inhibitors of SARS-S pseudo-typed particle cell entry (AID 1479150); details: outcome: dose series up to 57.1 µM unless noted; note: potency is the fitted concentration of half-maximal effect
[4] = Confirmatory qHTS to identify inhibitors of SARS-CoV-2 cell entry (AID 1645844); note: potency is the fitted concentration of half-maximal effect; nearly all actives have a fitted effect of over 45% in size
Method in brief: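 HEK293-ACE2 cells (Expi293F stably expressing human ACE2) were pretreated with compounds for 1 hr at 37C, then infected with MLV-based particles carrying Wuhan-Hu-1 spike (C-terminal 19-aa truncation). Luciferase luminescence read after 48 hr; normalized to spike PP (100%) and bald PP (0%).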

[5] = Cytotoxicity counterscreen for inhibitors of SARS-CoV-2 cell entry (AID 1645845); details: outcome: dose series up to 57.1 µM unless noted; note: nearly all actives have a fitted effect of over 50% in size; note: potency is the fitted concentration of half-maximal effect
Method in brief: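 Expi293F/hACE2 cells seeded overnight; cpd pin-transferred in DMSO, 1 h preincubation, + media, 48 h 37 C 5% CO2; ATPLite 1step luminescence; normalized to cells and no cells.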

[6] = Primary qHTS to identify inhibitors of SARS-CoV-2 cell entry (AID 1645846); details: SARS-CoV-2 pseudovirus cell entry assay, luminescence; activity change, negative = inhibition: at 57.1 µM (top of the series) unless noted; note: nearly all actives have a fitted effect of over 45% in size; note: potency is the fitted concentration of half-maximal effect
Method in brief: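 Data are normalized to wells receiving SARS-CoV-2-S pseudoparticles and those given bald particles. Entry signal was luciferase luminescence in stable hACE2 Expi293F cells, 48 hr post-infection, after 1 hr compound pretreatment.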

[7] = VSVG counterscreen qHTS to identify inhibitors of SARS-CoV-2 cell entry (AID 1645847); note: potency is the fitted concentration of half-maximal effect; nearly all actives have a fitted effect of over 65% in size
Method in brief: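 Counterscreen using VSV-G (not spike) pseudotyped MLV particles on ACE2-expressing Expi293F cells after 1 h compound preincubation; infection ran 48 h at 37 °C. Data normalized to VSV-G PP and bald-PP wells.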

[8] = Confirmatory qHTS for VERO E6 Cytotoxicity Assay: Counterscreen for SARS-CoV-2 CPE Assay (AID 1508605); note: nearly all actives have a fitted effect of over 60% in size; note: potency is the fitted concentration of half-maximal effect; for activity change, negative = cytotoxic: % is set by controls: 0 for no effect and ±100 for the full control effect
[9] = Primary qHTS for Huh7 cytotoxicity: counterscreen for inhibitors of MERS-S pseudotyped particle cell entry (AID 1479147); details: outcome: dose series up to 57.1 µM unless noted; note: % is set by controls: 0 for no effect and ±100 for the full control effect
[10] = target: Glutathione peroxidase 1 (Homo sapiens) (UniProt P07203); test: Primary qHTS Assay for Inhibitors of Recombinant Selenoprotein Glutathione Peroxidase 1 (GPX1) (AID 1845191; active = well fitted curve in the direction sought with a large enough effect; an effect the other way counts as inactive or inconclusive; note: % is set by controls: 0 for no effect and ±100 for the full control effect; nearly all actives have a fitted effect of over 65% in size)
Method in brief: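 Recombinant GPX1 (10 nM final) was preincubated with compound for 30 min at room temperature, then reacted with 1 mM GSH, 0.5 mM CHP, 0.5 mM NADPH and 100 nM glutathione reductase; NADPH fluorescence (340/450 nm) was read at 0 and 15 min.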

[11] = Confirmatory qHTS for activators (rescue) of SARS-CoV-2 Cytopathic Effect (CPE) (AID 1508606); note: nearly all actives have a fitted effect of over 70% in size; note: potency is the fitted concentration of half-maximal effect

Sequence of Glutathione peroxidase 1 (Homo sapiens) (P07203 whole entry, looked up): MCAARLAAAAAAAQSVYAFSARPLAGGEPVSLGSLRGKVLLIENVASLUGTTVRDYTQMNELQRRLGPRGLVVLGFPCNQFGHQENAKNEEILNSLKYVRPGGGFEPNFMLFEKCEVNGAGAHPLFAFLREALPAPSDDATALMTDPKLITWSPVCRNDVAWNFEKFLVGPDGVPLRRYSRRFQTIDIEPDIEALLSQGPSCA

For `CCCCC(=O)OCC(=O)[C@]1(O)Cc2c(O)c3c(c(O)c2[C@@H](O[C@H]2C[C@H](NC(=O)C(F)(F)F)[C@H](O)[C@H](C)O2)C1)C(=O)c1c(OC)cccc1C3=O`, the Potency [1] was 7.08 µM (active), the Potency [2] was 14.1 µM (active) and the Potency [3] was “inactive”. The Potency [4] was 0.857 µM (active), the Potency [5] was “inactive” and the Potency [6] was 1 µM (active). The activity change, negative = inhibition [6] was -97.5% and the Potency [7] was 0.961 µM (active).

In the case of `O=C1NC(=O)c2cc(Nc3ccc(F)cc3)c(Nc3ccc(F)cc3)cc21`, the Potency [8] is reported as 11.2 µM (active).

With `CC(Cc1ccc(O)c(O)c1)C(C)Cc1ccc(O)c(O)c1` (stereo not drawn) the Potency [9] was “inactive”, the Potency [3] was “inactive” and the Potency [5] was “inactive”. For the same molecule, the Potency [7] was 27.1 µM (active).

In the case of `O=C1CSC2(CCN(CCCN3c4ccccc4Sc4ccc(Cl)cc43)CC2)N1`, the Potency [9] is reported as “inactive”, the Potency [3] is reported as “inactive” and the Potency [6] is reported as 25.1 µM (active).

With `CCSc1ccc2c(c1)N(CCCN1CCN(C)CC1)c1ccccc1S2` the Potency [3] was “inactive”.

In the case of `CCCCCCOc1ccc(C(=N)N(CCCC)CCCC)c2ccccc12`, the Potency [3] is reported as 14.1 µM (active) and the Potency [8] is reported as 10 µM (active).

In the case of `CC(C)(C)NCC(O)COc1ccccc1C1CCCC1` (stereo not drawn), the Potency [9] is reported as “inactive”, the Potency [3] is reported as “inactive” and the Potency [6] is reported as 10 µM (active). For the same molecule, the Potency [7] was 12.1 µM (active).

For `FC(F)(F)C(F)(F)C(F)(F)C(F)(F)C(F)(F)F`, the Potency [2] was “inactive”.

With `C/C(=C(\CCOC(=O)c1ccccc1)SS/C(CCOC(=O)c1ccccc1)=C(/C)N(C=O)Cc1cnc(C)nc1N)N(C=O)Cc1cnc(C)nc1N` the Potency [2] was “inactive” and the Potency [5] was “inactive”.

With `CC1CCCC(O)CCCCCc2cc(O)cc(O)c2C(=O)O1` (stereo not drawn) the Potency [9] was “inactive”, the Potency [3] was “inactive” and the Potency [10] was “inactive”.

In the case of `C[C@H](Oc1cc(-c2cnn(C3CCNCC3)c2)cnc1N)c1c(Cl)ccc(F)c1Cl`, the Potency [2] is reported as 12.6 µM (active) and the Potency [3] is reported as “inactive”.

For `CC(C)N1CCN(c2ccc(OC[C@@H]3CO[C@@](Cn4cncn4)(c4ccc(Cl)cc4Cl)O3)cc2)CC1`, the Potency [2] was “inactive”, the Potency [3] was “inactive” and the Potency [5] was “inactive”.

With `C=CC(=O)Nc1cc(Nc2nccc(-c3cn(C)c4ccccc34)n2)c(OC)cc1N(C)CCN(C)C` the Potency [2] was 31.6 µM (active), the Potency [5] was 28.2 µM (active) and the Potency [6] was 3.16 µM (active) and 8.91 µM (active).

With `Cc1cccc(/C=N/Nc2cc(N3CCOCC3)nc(OCCc3ccccn3)n2)c1` the activity change, negative = cytotoxic [8] was -20.4% [at 1.7 µM] (inactive), the Potency [11] was 0.0142 µM (active) and the Potency [4] was 0.0764 µM (active). For the same molecule, the activity change, negative = inhibition [6] was -96.7% and the Potency [7] was 7.64 µM (active).

In the case of `CNCc1ccc(-c2cc(-c3nc(-c4ccc(S(=O)(=O)C(C)C)cc4)cnc3N)on2)cc1`, the Potency [8] is reported as 11.2 µM (active), the Potency [11] is reported as 1.78 µM (active) and the Potency [5] is reported as “inactive”. For the same molecule, the activity change, negative = inhibition [6] was -25.7%.

In the case of `Nc1ncnc2c1c(-c1ccc(Oc3ccccc3)cc1)nn2[C@@H]1CCCNC1`, the Potency [8] is reported as 8.91 µM (active) and the Potency [11] is reported as “inactive”.

In the case of `CONC(=O)Nc1ccc(-c2sc3c(c2CN(C)Cc2ccccc2)c(=O)n(-c2ccccc2)c(=O)n3Cc2c(F)cccc2F)cc1`, the Potency [8] is reported as “inactive” and the Potency [11] is reported as “inactive”.

For `CCCC[C@@H](C=O)NC(=O)[C@H](CC(C)C)NC(=O)OCc1ccccc1`, the Potency [8] was “inactive”, the Potency [11] was 0.355 µM (active) and the Potency [4] was 1.08 µM (active). For the same molecule, the Potency [5] was “inactive” and the activity change, negative = inhibition [6] was -89.9%.

In the case of `CCC(C)C(=O)OC1C(C)C2(O)C(C=C(CO)CC3(O)C(=O)C(C)=CC32)C2C(C)(C)C12OC(=O)C(C)C` (stereo not drawn), the Potency [8] is reported as “inactive” and the Potency [11] is reported as “inactive”.

For `Fc1ccc2c(CCNCc3cccc(OCC(F)(F)C(F)F)c3)c[nH]c2c1`, the Potency [8] was “inactive” and the Potency [11] was 10 µM (active).

With `COC(=O)Nc1cc(Nc2cc(NC3CC3)c3ncc(C#N)n3n2)c(Cl)c(N2CCN(C)CC2)c1` the Potency [8] was 2.51 µM (active) and the Potency [11] was “inactive”.

With `Cc1ccc(NCCN(C)CCNc2ccnc3cc(Cl)ccc23)c2c(=O)c3ccccc3sc12` the Potency [8] was “inactive” and the Potency [11] was “inactive”.

For `O=C1c2ccccc2-c2nc3nnnn3nc21` (tested in a mixture with another compound), the Potency [8] was 1.12 µM (active) and the Potency [11] was “inactive”.

For `CC1CCN(C(c2ccc(F)cc2)c2ccc(C(C)C(=O)O)cc2-c2ccc(C(F)(F)F)cc2)CC1` (stereo not drawn), the Potency [8] was 11.2 µM (active) and the Potency [11] was “inactive”.

In the case of `C=CC(C)(C)c1[nH]c2ccccc2c1C1=C(O)C(=O)C(c2c[nH]c3c(CC=C(C)C)cccc23)=C(O)C1=O`, the Potency [8] is reported as 3.98 µM (active) and the Potency [11] is reported as “inactive”.

For `CC#C[C@@H](CC(=O)O)c1ccc(OCc2cccc(-c3ccc(C(F)(F)F)cc3)c2)cc1`, the Potency [8] was “inactive”, the Potency [11] was 11.2 µM (active) and the Potency [5] was “inactive”.

For `CC1=CC2OC3CC(O)[C@@](C)(C34CO4)[C@@]2(C)C(O)C1=O` (stereo partly drawn), the Potency [8] was 3.55 µM (active) and the Potency [11] was “inactive”.

In the case of `CC/C(=C(/CC)c1ccc(O)c(CN(CC)CC)c1)c1ccc(O)c(CN(CC)CC)c1`, the Potency [8] is reported as “inactive” and the Potency [11] is reported as 8.91 µM (active).

With `C[C@@H]1O[C@@H](O[C@@H]2[C@@H](O)[C@H](O[C@@H]3[C@@H](O)[C@@H](O)[C@H](O[C@H]4[C@H](OC(=O)[C@]56CCC(C)(C)C[C@H]5C5=CCC7[C@@]8(C)C[C@H](O)[C@H](O[C@@H]9O[C@@H](C)[C@H](O)[C@@H](O)[C@H]9O)[C@@](C)(CO)C8CC[C@@]7(C)[C@]5(C)C[C@H]6O)O[C@H](C)[C@H](O)[C@@H]4O)O[C@H]3C)OC[C@H]2O)[C@H](O)[C@H](O)[C@H]1O` (stereo partly drawn) the Potency [8] was 1.91 µM (active) and the Potency [11] was 0.602 µM (active).

In the case of `Cc1cc(C)c(CNC(=O)c2cc(-c3ccc(N4CCN(C)CC4)nc3)cc3c2c(C)cn3C(C)C)c(=O)[nH]1`, the Potency [8] is reported as “inactive”, the Potency [11] is reported as 10 µM (active) and the Potency [4] is reported as 27.1 µM (active). The Potency [5] was “inactive” and the activity change, negative = inhibition [6] was -89.9%.
